“And” between values parts separate entries of the source, which are not always exact repeats. Equal entries are not always repeated. Hit rate of the full screen: of about 320,000 compounds, about 22,000 (6.9%) were called active. Another 27% or so got no clear call; they are omitted. This excerpt belongs to a sample that is enriched for actives. A number with no mark means an inactive call. The call rests on the fitted dose curve; in most records, active means well fitted inhibition curve with a large enough effect; inconclusive means small, poorly fitted or top-dose-only effect, or another doubt; inactive means no such curve, though single readings can be large or run the other way.
On the % scale 0 is the no-effect control and ±100 the full control effect; potency means the concentration at half of the fitted maximal effect.

The nature of the assay: Primary qHTS for delayed death inhibitors of the malarial parasite plastid, 96 hour incubation. Particulars: P. falciparum luciferase reporter growth; series mostly up to 28.7 µM; activity change, negative = inhibition: at the top concentration. The gist of the method: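 Erythrocytes infected with luciferase-expressing P. falciparum were dispensed at 2% hematocrit and 0.05% parasitemia (final), then incubated with compounds 96 hours at 37 C in 5% CO2. Luminescence after detection reagent addition reported growth.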
Background: qHTS replaces the single test concentration by a dilution series.
For the compound `CCN(CC)CCC(c1cc(OC)c(OC)c(OC)c1)c1c(OC)cc(OC)c2c(-c3ccccc3)cc(=O)oc12` (stereo unspecified), the Potency is 2.94 µM (active).
For `COCc1c(C(=O)N/N=C(\C)c2ccncc2)nnn1-c1nonc1N`, the “activity change, negative = inhibition” value is -3.74%.
Same read-out and setting: next, `Cc1nc(N)[nH]c(=O)c1Oc1cccc(C(F)(F)F)c1`: -0.57%; `N#Cc1ccccc1S(=O)(=O)N1CCN(Cc2c(O)ccc3ccccc23)CC1`: -22%.
Same read-out and setting: next, `O=C(N/C(=C\c1ccc(O)cc1)C(=O)N1CCCCC1)c1ccccc1`: 0%; `Cc1ccc(S(=O)(=O)NCC(=O)N2CCOCCOCCOCCOCC2)cc1`: 12.9%.
Same read-out and setting: next, `N#Cc1nc(-c2cccc3ccccc23)oc1N`: 18.9%; `CCc1cccc(C)c1N(C(=O)Cn1c(CO)nc2ccccc21)C(C)COC` (stereo unspecified): 0.927%.
`Cc1cc(C)cc(Oc2nc3c(C)cccn3c(=O)c2/C=C(\C#N)C(=O)NC2CCS(=O)(=O)C2)c1` (stereo unspecified): the Potency is 11.7 µM (active).
With `CC[N+]1(C)CCCC(OC(=O)C(O)(c2ccccc2)c2ccccc2)C1` (stereo unspecified), the Potency was 8.49 µM (active) and 10.4 µM (active).
`O=C(NCc1ccccn1)c1c(O)c2c([nH]c1=O)CCCC2`: the Potency is 7.38 µM (active).
Take `Cc1nc(C(=O)N2CCCC(C(=O)c3ccc(Cl)cc3)C2)cs1` (stereo unspecified): the “activity change, negative = inhibition” value is 7.81%.
Consider `COc1ccc(C(=O)N2CCCCC2C(=O)Nc2ccc(-n3nc(C)cc3C)cc2)o1` (stereo unspecified), for which the Potency was 10.4 µM (active).
Turning to `O=C(COc1ccc2c(c1)CCC2)N1CCN(c2ccc(F)cc2)CC1`, the “activity change, negative = inhibition” value is -14.1%.
Same read-out and setting: the result for `CCN(CC)CCCN=Cc1c(O)n(-c2ccc(C)cc2)c(=O)c2ccccc12` reads 13.8%.
Same read-out and setting: the result for `O=c1c2ccccc2nnn1CSc1nnnn1-c1ccccc1` reads 46%.
The same measure, in the same setting: next, `CCOC(=O)C1CCCN(S(=O)(=O)c2ccc(-n3cnnn3)c(C)c2)C1` (stereo unspecified): 4.73%; `CN(C)S(=O)(=O)c1cccc(NC(=O)COC(=O)/C=C/c2cccs2)c1`: 55.6%; `CC(C)C(NC(=O)c1c(F)cccc1F)C(=O)NCc1ccncc1` (stereo unspecified): 0.117%.
On to `CCC(=O)N1c2ccc(S(=O)(=O)CCC(=O)N3CCN(c4ccccc4)CC3)cc2CC1C` (stereo unspecified), for which the “activity change, negative = inhibition” value was -23.9%.
`CCCc1cc(=O)[nH]c(SCC(=O)c2c(N)n(CC(C)C)c(=O)n(C)c2=O)n1`: the “activity change, negative = inhibition” value was 21.4%.
Still for that read-out and setting: next, `Cc1cc(C(=O)Nc2nnc(C3CC3)s2)c(C)s1`: 249%; `CC1CCC(NS(=O)(=O)c2ccc3c(c2)CC(=O)N3)CC1` (stereo unspecified): -7.2%; `Cn1c(CCc2ccccc2)nnc1SCC(N)=O`: 0.25%.
Regarding `COc1ccc2[nH]c(=O)c(C3c4cc(OC)c(OC)cc4CCN3C(=O)c3ccco3)cc2c1` (stereo unspecified), the “activity change, negative = inhibition” value was 14.7%.
Same read-out and setting: the result for `COc1ccc(C(=O)OCC(=O)c2ccc(Cl)s2)c(OC)c1OC` reads -21.3%.
The same measure, in the same setting: next, `COC(=O)COc1ccc2c(=O)c(Oc3ccccc3Br)coc2c1`: 0.781%.
As to `COc1ccc(NC(=O)c2cc([N+](=O)[O-])ccc2NC(=O)CNC2CCCCC2C)c(OC)c1` (stereo unspecified), the “activity change, negative = inhibition” value was 34.8%.
On the same count and under the same terms, next, `Cc1cccc[n+]1CC(=O)c1ccccc1`: 33.3%; `c1ccc(-c2cc(-c3nnc4sc(-c5ccccn5)nn34)[nH]n2)cc1`: -6.88%.
In the case of `Cc1cc(OC(=O)c2ccc(OC(C)C)cc2)c([N+](=O)[O-])c(=O)[nH]1`, the “activity change, negative = inhibition” value was -13.8%.
`CC1CCC(N2CC(=O)N(Cc3ccc4c(c3)OCO4)C(c3ccc(F)cc3)C2=O)CC1` (stereo unspecified): the Potency is 9.28 µM (active).
For `Clc1c(OCCCn2ccnc2)ccc2ccccc12`, the “activity change, negative = inhibition” value is 203%.
Same read-out and setting: next, `Cc1cccc(C)c1NC(=O)CNC(=O)c1c(C)nn(-c2ccccc2)c1C`: -4.55%.
On the same count and under the same terms, the result for `Cc1ccc(N=Nc2c(C)[nH]n(-c3ccccc3)c2=O)cc1` reads 1.36%; that for `O=C(COC(=O)c1ccccn1)NNC(=O)c1ccc([N+](=O)[O-])cc1`, 0.85%.
Turning to `COc1ccc(N2CCN(CCNC(=O)Nc3cc(Cl)ccc3Cl)CC2)cc1`, the Potency was 5.22 µM (active).
As to `Cc1ccc(N2CCN(c3ccc([N+](=O)[O-])cn3)CC2)c(C)c1`, the “activity change, negative = inhibition” value was 1.91%.
For `O=C(Nc1ccc(Cl)cc1)Nc1nnc(/C=C/c2ccccc2)s1`, the Potency is 13.1 µM (active).
Consider `CCOc1ccc(NC(=S)NC(=O)/C=C/c2ccc(OC)cc2)c([N+](=O)[O-])c1`, for which the “activity change, negative = inhibition” value was 12.4%.
On the same count and under the same terms, the result for `O=C(NCc1cc(C(F)(F)F)cc(C(F)(F)F)c1)C1CC(c2cccc(F)c2)=NO1` (stereo unspecified) reads -0.218%.
Same read-out and setting: next, `COc1ccc(CNc2nc3c(c(=O)[nH]c(=O)n3C)n2Cc2ccccc2)cc1`: 12.3%; `Cc1nc2ncnn2c(C)c1CCC(=O)N1CCN(C(=O)c2ccco2)CC1`: 37%; `CC(C)C(=O)NCC(c1cccs1)S(=O)(=O)c1ccc(F)cc1` (stereo unspecified): 19.9%.
As for `Cc1cccc(NC(=O)CN2CCN(CC(=O)NCC3(N4CCCCC4)CCCCC3)CC2)c1C`, the “activity change, negative = inhibition” value was 1.42%.
Consider `Cc1cc(C)c2c(-c3ccc(F)cc3)c(C#N)c(=O)n(C)c2n1`, for which the “activity change, negative = inhibition” value was 2.64%.
In the case of `CC(C)Cn1c(=O)c2ccccc2n2c(CCC(=O)NCc3ccccn3)nnc12`, the Potency was 13.1 µM (active).
In the case of `CCc1nc(SCC(=O)NNC(=O)c2ccc(C)cc2)c2ccccc2n1`, the “activity change, negative = inhibition” value is 16.4%.
On the same count and under the same terms, the result for `O=C(Cc1ccsc1)N1CCN(S(=O)(=O)c2cc(C(F)(F)F)cc(C(F)(F)F)c2)CC1` reads -43.5%; that for `CN(NS(=O)(=O)c1cccs1)c1ncc(C(F)(F)F)cc1Cl`, 35%.
With `CN=c1scc(-c2cc(OC)ccc2OC)n1/N=C/c1c(C)[nH]c2ccccc12`, the Potency was 6.57 µM (active).

Source of the values: PubChem BioAssay AID504834 (National Center for Advancing Translational Sciences (NCATS), 2011).
